Laboratory results taken from the supplement of paper PMC10849652.
The full data set covers some 7,900 targets. This sample favours those with a hit. About 0.6% of all pairs of compound and target were hits.

Experiments:
Test in all cases: log2 fold change, soluble protein after heating vs DMSO (PISA); higher = thermal stabilisation; K562 cells, 10 uM, 30 min; active = over 0.2 and 3.5 SD of the protein, either way, in both replicates (recomputed)
IRAK-1-4 Inhibitor I = compound: C1COCCN1CCN2C3=CC=CC=C3N=C2NC(=O)C4=CC(=CC=C4)[N+](=O)[O-] [IRAK-1-4 Inhibitor I]
Outline: (§1)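 K562 cells at 2×10^6 cells/mL were treated for 30 min with 10 μM compound, and aliquots were heated for 3 min over 48°C-58°C before pooling. Extraction used PBS with 0.5% NP-40 at 4°C, and soluble protein was the supernatant after 21,000xg for 90 min, measured by TMTpro 16plex LC-MS/MS with channel sums equalised. Thermal stability values, relative to control samples and from duplicates, are log2 fold changes.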

ibrutinib = compound: C=CC(=O)N1CCC[C@@H](n2nc(-c3ccc(Oc4ccccc4)cc3)c3c(N)ncnc32)C1 [ibrutinib]
Outline: as §1

[1] = compound: CC(=O)c1cnc2ccc(-c3cc(Cl)c(O)c(Cl)c3)nc2c1N[C@H]1CC[C@H](CN(C)C)CC1
Outline: as §1

ralimetinib = compound: CC(C)(C)Cn1c(N)nc2ccc(-c3[nH]c(C(C)(C)C)nc3-c3ccc(F)cc3)nc21 [ralimetinib]
Outline: as §1

[2] = compound: CC(C)(O)CC(=O)NCCn1ccc2ncnc(Nc3ccc(Oc4cccc(C(F)(F)F)c4)c(Cl)c3)c21
Outline: as §1

[3] = compound: CC(C)C1=C2N=C(C=C(N2N=C1)NCC3=CC=CC=C3)NCCCCCCN
Outline: as §1

[4] = compound: CC(C)C[C@@H](C=O)NC(=O)[C@H](CC(C)C)NC(=O)[C@H](CC(C)C)NC(=O)OCc1ccccc1
Outline: as §1

pinometostat = compound: CC(C)N(C[C@H]1O[C@@H](n2cnc3c(N)ncnc32)[C@H](O)[C@@H]1O)[C@H]1C[C@@H](CCc2nc3cc(C(C)(C)C)ccc3[nH]2)C1 [pinometostat]
Outline: as §1

[5] = compound: CC1=C(C(CC(=O)N1)C2=CC=C(C=C2)C(F)(F)F)C(=O)NC3=C(C=C4C(=C3)C=NN4)F
Outline: as §1

[6] = compound: CC1=C(C2=C(C=C1)C(=O)C3=CC=CC=C3N2CCCN)C
Outline: as §1

Measured: log2 fold change

NUP205 (UniProt Q92621)
inactive: IRAK-1-4 Inhibitor I -0.035 | ibrutinib -0.038 | [1] -0.1 | ralimetinib -0.027 | [2] 0.032 | [3] -0.167 | [4] -0.058 | pinometostat 0 | [5] -0.005 | [6] 0.018

NELFA (UniProt Q9H3P2)
inactive: IRAK-1-4 Inhibitor I -0.065 | ibrutinib 0 | [1] -0.357 | ralimetinib 0.02 | [2] -0.286 | [3] -0.054 | [4] -0.043 | pinometostat -0.02 | [5] -0.11 | [6] 0.252

NOB1 (UniProt Q9ULX3)
inactive: IRAK-1-4 Inhibitor I -0.062 | ibrutinib -0.025 | [1] -0.083 | [2] -0.033 | [3] -0.15 | [4] 0.053 | pinometostat 0.068 | [5] 0.047 | [6] -0.031
active: ralimetinib 0.288

MRPS17 (UniProt Q9Y2R5)
inactive: IRAK-1-4 Inhibitor I -0.192 | ibrutinib 0.06 | [1] -0.029 | ralimetinib 0.032 | [2] -0.054 | [3] 0.014 | [4] 0.025 | pinometostat -0.027 | [5] -0.049 | [6] -0.2

MRPS15 (UniProt P82914)
inactive: IRAK-1-4 Inhibitor I -0.062 | ibrutinib -0.022 | [1] -0.024 | ralimetinib 0.014 | [2] -0.12 | [3] -0.041 | [4] 0.004 | pinometostat 0.041 | [5] -0.01 | [6] -0.2

NFYC (UniProt Q13952)
UniProt Q13952, sequence (Q13952 whole entry, looked up): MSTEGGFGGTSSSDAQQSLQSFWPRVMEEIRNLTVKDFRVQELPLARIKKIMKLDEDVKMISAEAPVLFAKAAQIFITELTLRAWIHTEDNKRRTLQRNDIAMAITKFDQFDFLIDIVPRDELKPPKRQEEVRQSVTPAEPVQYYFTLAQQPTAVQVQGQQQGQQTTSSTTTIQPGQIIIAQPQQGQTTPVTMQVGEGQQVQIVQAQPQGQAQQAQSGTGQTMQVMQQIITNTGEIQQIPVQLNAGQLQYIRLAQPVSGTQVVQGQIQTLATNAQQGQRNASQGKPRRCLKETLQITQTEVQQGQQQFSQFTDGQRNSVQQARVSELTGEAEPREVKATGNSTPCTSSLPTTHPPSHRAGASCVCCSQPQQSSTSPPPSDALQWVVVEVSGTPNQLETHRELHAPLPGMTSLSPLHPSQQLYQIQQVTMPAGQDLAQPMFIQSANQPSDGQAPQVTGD
inactive: IRAK-1-4 Inhibitor I -0.023 | ibrutinib -0.042 | [1] -0.023 | ralimetinib -0.09 | [2] -0.046 | [3] 0.019 | [4] -0.061 | pinometostat -0.087 | [5] 0.046
active: [6] 0.332

NFATC2 (UniProt Q13469)
active: [1] -0.635
inactive: IRAK-1-4 Inhibitor I -0.075 | ibrutinib -0.008 | ralimetinib -0.001 | [2] 0.011 | [3] -0.055 | [4] 0.099 | pinometostat 0.102 | [5] 0.013 | [6] -0.033

NA, A0A0B4J2A0
inactive: IRAK-1-4 Inhibitor I 0.014 | ibrutinib -0.015 | [1] -0.072 | ralimetinib -0.023 | [2] -0.105 | [3] 0.044 | [4] 0.031 | pinometostat 0.018 | [5] 0.051 | [6] 0.107

NMT1 (UniProt P30419)
inactive: IRAK-1-4 Inhibitor I 0.023 | ibrutinib 0.028 | [1] 0.017 | ralimetinib 0.017 | [2] -0.047 | [3] -0.053 | [4] 0.008 | pinometostat 0.037 | [5] 0.009 | [6] -0.051

MTMR14 (UniProt Q8NCE2)
inactive: IRAK-1-4 Inhibitor I 0.027 | ibrutinib -0.069 | [1] -0.015 | ralimetinib 0.004 | [2] 0.028 | [3] -0.04 | [4] -0.004 | pinometostat -0.041 | [5] 0.06 | [6] -0.029

NDFIP1 (UniProt Q9BT67)
UniProt Q9BT67, sequence (Q9BT67 whole entry, looked up): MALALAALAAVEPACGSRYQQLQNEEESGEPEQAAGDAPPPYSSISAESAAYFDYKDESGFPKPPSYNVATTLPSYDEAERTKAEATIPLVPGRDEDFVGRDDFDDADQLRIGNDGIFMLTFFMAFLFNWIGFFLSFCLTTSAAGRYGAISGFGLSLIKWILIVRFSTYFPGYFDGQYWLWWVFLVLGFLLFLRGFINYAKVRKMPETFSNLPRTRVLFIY
active: [3] -1.2
inactive: IRAK-1-4 Inhibitor I -0.135 | ibrutinib -0.083 | [1] 0.146 | ralimetinib 0.084 | [2] -0.401 | [4] 0.302 | pinometostat 0.048 | [5] 0.241 | [6] 0.152

NUCKS1 (UniProt Q9H1E3)
inactive: IRAK-1-4 Inhibitor I 0.094 | ibrutinib -0.018 | [1] 0.208 | ralimetinib -0.054 | [2] 0.018 | [3] 0.138 | [4] -0.029 | pinometostat -0.061 | [5] 0.021
active: [6] -0.454

PAFAH1B2 (UniProt P68402)
inactive: IRAK-1-4 Inhibitor I 0.013 | ibrutinib 0.017 | [1] -0.016 | ralimetinib 0.038 | [3] 0.012 | [4] -0.033 | pinometostat 0.016 | [5] 0.027 | [6] 0.005
active: [2] -0.436

NACC1 (UniProt Q96RE7)
active: [3] -0.352
inactive: IRAK-1-4 Inhibitor I -0.026 | ibrutinib -0.048 | [1] -0.109 | ralimetinib -0.017 | [2] -0.058 | [4] -0.014 | pinometostat -0.015 | [5] 0.034 | [6] -0.193

MTHFD1 (UniProt P11586)
UniProt P11586, sequence (P11586 whole entry, looked up): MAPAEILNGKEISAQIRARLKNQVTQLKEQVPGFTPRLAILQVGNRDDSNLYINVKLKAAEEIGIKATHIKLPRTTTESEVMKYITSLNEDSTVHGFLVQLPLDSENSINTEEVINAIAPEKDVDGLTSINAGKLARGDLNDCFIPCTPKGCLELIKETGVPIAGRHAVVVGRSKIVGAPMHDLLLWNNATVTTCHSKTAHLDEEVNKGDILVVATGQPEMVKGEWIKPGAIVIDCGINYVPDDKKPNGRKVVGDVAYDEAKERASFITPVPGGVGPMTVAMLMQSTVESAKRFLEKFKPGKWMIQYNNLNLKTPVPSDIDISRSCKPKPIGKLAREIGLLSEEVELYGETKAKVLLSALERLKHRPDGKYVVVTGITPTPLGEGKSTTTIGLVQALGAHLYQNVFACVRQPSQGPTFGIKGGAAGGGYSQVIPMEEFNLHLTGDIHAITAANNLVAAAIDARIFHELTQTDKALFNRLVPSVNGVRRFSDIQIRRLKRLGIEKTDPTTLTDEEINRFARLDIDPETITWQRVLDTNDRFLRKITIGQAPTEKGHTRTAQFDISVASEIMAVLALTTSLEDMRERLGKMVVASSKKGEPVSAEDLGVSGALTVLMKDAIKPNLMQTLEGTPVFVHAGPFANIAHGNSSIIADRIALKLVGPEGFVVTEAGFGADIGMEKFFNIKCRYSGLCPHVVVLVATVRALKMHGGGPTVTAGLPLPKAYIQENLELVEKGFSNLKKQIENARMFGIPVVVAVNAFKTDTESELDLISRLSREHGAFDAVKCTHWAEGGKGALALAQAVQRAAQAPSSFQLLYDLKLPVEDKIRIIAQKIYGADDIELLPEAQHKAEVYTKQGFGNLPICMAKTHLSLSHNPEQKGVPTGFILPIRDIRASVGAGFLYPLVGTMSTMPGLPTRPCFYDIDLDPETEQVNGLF
inactive: IRAK-1-4 Inhibitor I 0.01 | ibrutinib -0.014 | [1] -0.068 | ralimetinib -0.001 | [2] -0.082 | [3] -0.102 | [4] -0.005 | pinometostat -0.034 | [5] -0.023 | [6] 0.073

NT5DC1 (UniProt Q5TFE4)
inactive: IRAK-1-4 Inhibitor I 0.049 | ibrutinib 0.021 | [1] -0.039 | ralimetinib -0.054 | [2] -0.019 | [3] 0.02 | [4] -0.011 | pinometostat -0.024 | [5] -0.001 | [6] -0.022

PAFAH1B3 (UniProt Q15102)
inactive: IRAK-1-4 Inhibitor I -0.041 | ibrutinib 0.008 | [1] -0.119 | ralimetinib 0.009 | [2] -0.137 | [3] -0.055 | [4] -0.078 | pinometostat 0.023 | [5] 0
active: [6] 0.305

OXR1 (UniProt Q8N573)
UniProt Q8N573, sequence (Q8N573 whole entry, looked up): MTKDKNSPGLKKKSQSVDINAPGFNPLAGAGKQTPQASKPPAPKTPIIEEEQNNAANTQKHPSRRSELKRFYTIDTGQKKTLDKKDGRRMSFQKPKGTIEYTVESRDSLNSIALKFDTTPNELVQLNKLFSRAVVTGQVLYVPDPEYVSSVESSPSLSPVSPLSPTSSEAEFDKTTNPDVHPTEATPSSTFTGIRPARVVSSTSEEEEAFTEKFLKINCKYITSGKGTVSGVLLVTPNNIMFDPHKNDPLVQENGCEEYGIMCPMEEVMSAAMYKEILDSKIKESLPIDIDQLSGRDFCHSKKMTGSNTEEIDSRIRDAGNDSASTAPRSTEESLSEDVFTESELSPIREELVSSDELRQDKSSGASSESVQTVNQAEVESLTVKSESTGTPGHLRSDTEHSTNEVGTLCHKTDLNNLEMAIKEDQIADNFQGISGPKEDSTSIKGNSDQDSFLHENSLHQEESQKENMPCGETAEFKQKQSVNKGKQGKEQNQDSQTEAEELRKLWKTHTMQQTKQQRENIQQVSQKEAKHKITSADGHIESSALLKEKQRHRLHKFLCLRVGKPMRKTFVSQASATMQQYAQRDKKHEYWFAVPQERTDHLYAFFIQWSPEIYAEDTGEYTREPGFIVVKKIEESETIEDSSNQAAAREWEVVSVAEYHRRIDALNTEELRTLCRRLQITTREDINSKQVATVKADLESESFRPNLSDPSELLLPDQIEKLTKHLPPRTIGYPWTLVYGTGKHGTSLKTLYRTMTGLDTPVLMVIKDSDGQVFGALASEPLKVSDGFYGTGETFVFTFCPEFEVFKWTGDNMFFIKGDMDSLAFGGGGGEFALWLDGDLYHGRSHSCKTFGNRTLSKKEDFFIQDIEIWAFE
inactive: IRAK-1-4 Inhibitor I 0.048 | ibrutinib 0.016 | [1] -0.002 | ralimetinib -0.019 | [2] -0.035 | [3] -0.077 | [4] -0.004 | pinometostat 0.023 | [5] -0.008 | [6] 0.009

MYH10 isoform 3 (UniProt P35580)
inactive: IRAK-1-4 Inhibitor I 0.024 | ibrutinib -0.022 | [1] -0.011 | ralimetinib -0.04 | [2] -0.069 | [3] -0.05 | [4] -0.001 | pinometostat -0.015 | [5] -0.019 | [6] -0.024

MIS12 (UniProt Q9H081)
inactive: IRAK-1-4 Inhibitor I 0.024 | ibrutinib 0.026 | [1] -0.025 | ralimetinib -0.004 | [2] -0.151 | [3] -0.087 | [4] 0.06 | pinometostat 0.006 | [5] 0.019 | [6] -0.035

NR2C2AP isoform 2 (UniProt Q86WQ0)
UniProt Q86WQ0, sequence (Q86WQ0 whole entry, looked up): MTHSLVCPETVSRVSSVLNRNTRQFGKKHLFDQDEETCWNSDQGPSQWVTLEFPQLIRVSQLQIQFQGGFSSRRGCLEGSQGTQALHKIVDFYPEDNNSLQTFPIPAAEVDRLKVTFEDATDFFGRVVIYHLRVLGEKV
inactive: IRAK-1-4 Inhibitor I -0.126 | ibrutinib -0.003 | [1] -0.062 | ralimetinib -0.056 | [2] 0.012 | [3] 0.01 | [4] -0.026 | pinometostat -0.073 | [5] 0.057 | [6] 0.063

NQO1 (UniProt P15559)
UniProt P15559, sequence (P15559 whole entry, looked up): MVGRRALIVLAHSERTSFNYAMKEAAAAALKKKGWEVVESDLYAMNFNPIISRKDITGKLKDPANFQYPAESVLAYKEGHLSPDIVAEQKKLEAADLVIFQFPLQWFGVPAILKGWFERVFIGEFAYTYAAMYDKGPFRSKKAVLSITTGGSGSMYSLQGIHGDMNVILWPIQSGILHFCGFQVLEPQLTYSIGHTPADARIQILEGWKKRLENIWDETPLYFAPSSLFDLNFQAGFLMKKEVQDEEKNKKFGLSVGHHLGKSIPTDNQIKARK
inactive: IRAK-1-4 Inhibitor I 0.001 | ibrutinib -0.053 | [1] 0.044 | ralimetinib 0.001 | [2] -0.029 | [3] -0.035 | [4] -0.045 | pinometostat -0.02 | [5] -0.038 | [6] -0.01

MRPS12 (UniProt O15235)
inactive: IRAK-1-4 Inhibitor I 0.05 | ibrutinib -0.031 | [1] -0.033 | ralimetinib -0.017 | [2] -0.053 | [3] -0.123 | [4] 0.092 | pinometostat 0.111 | [5] 0.014 | [6] -0.224

MMS19 isoform 8 (UniProt Q96T76)
inactive: IRAK-1-4 Inhibitor I -0.141 | ibrutinib -0.029 | [1] -0.028 | ralimetinib 0.078 | [2] -0.082 | [3] -0.216 | [4] 0.006 | pinometostat 0.084 | [5] -0.018 | [6] 0.011

MRPS22 (UniProt P82650)
inactive: IRAK-1-4 Inhibitor I -0.027 | ibrutinib 0.051 | [1] -0.02 | ralimetinib 0.017 | [2] -0.102 | [3] -0.11 | [4] 0.04 | pinometostat 0.007 | [5] -0.013 | [6] -0.175

MTHFS (UniProt P49914)
inactive: IRAK-1-4 Inhibitor I -0.003 | ibrutinib -0.01 | [1] -0.009 | ralimetinib -0.09 | [2] -0.095 | [3] -0.009 | [4] 0.007 | pinometostat -0.03 | [5] -0.044 | [6] 0.031

NSMCE2 (UniProt Q96MF7)
UniProt Q96MF7, sequence (Q96MF7 whole entry, looked up): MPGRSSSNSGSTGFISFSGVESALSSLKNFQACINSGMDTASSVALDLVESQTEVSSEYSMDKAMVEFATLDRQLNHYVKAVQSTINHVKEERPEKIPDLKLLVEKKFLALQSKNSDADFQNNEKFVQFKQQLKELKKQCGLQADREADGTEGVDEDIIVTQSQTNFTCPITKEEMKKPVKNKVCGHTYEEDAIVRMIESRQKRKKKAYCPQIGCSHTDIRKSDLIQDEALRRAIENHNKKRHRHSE
inactive: IRAK-1-4 Inhibitor I -0.023 | ibrutinib -0.171 | [1] -0.107 | ralimetinib 0.176 | [2] 0.051 | [3] 0.122 | [4] -0.083 | pinometostat -0.001 | [5] -0.056 | [6] -0.122

NDUFB10 (UniProt O96000)
inactive: IRAK-1-4 Inhibitor I 0.015 | ibrutinib 0.009 | [1] -0.001 | ralimetinib -0.057 | [2] -0.018 | [3] -0.11 | [4] 0.023 | pinometostat -0.018 | [5] 0 | [6] 0.009

NASP (UniProt P49321)
inactive: IRAK-1-4 Inhibitor I 0.01 | ibrutinib -0.044 | [1] 0.033 | ralimetinib 0.019 | [2] -0.004 | [3] -0.05 | [4] -0.009 | pinometostat -0.048 | [5] -0.021 | [6] -0.09

MON2 isoform 5 (UniProt Q7Z3U7)
UniProt Q7Z3U7, sequence (Q7Z3U7 whole entry, looked up): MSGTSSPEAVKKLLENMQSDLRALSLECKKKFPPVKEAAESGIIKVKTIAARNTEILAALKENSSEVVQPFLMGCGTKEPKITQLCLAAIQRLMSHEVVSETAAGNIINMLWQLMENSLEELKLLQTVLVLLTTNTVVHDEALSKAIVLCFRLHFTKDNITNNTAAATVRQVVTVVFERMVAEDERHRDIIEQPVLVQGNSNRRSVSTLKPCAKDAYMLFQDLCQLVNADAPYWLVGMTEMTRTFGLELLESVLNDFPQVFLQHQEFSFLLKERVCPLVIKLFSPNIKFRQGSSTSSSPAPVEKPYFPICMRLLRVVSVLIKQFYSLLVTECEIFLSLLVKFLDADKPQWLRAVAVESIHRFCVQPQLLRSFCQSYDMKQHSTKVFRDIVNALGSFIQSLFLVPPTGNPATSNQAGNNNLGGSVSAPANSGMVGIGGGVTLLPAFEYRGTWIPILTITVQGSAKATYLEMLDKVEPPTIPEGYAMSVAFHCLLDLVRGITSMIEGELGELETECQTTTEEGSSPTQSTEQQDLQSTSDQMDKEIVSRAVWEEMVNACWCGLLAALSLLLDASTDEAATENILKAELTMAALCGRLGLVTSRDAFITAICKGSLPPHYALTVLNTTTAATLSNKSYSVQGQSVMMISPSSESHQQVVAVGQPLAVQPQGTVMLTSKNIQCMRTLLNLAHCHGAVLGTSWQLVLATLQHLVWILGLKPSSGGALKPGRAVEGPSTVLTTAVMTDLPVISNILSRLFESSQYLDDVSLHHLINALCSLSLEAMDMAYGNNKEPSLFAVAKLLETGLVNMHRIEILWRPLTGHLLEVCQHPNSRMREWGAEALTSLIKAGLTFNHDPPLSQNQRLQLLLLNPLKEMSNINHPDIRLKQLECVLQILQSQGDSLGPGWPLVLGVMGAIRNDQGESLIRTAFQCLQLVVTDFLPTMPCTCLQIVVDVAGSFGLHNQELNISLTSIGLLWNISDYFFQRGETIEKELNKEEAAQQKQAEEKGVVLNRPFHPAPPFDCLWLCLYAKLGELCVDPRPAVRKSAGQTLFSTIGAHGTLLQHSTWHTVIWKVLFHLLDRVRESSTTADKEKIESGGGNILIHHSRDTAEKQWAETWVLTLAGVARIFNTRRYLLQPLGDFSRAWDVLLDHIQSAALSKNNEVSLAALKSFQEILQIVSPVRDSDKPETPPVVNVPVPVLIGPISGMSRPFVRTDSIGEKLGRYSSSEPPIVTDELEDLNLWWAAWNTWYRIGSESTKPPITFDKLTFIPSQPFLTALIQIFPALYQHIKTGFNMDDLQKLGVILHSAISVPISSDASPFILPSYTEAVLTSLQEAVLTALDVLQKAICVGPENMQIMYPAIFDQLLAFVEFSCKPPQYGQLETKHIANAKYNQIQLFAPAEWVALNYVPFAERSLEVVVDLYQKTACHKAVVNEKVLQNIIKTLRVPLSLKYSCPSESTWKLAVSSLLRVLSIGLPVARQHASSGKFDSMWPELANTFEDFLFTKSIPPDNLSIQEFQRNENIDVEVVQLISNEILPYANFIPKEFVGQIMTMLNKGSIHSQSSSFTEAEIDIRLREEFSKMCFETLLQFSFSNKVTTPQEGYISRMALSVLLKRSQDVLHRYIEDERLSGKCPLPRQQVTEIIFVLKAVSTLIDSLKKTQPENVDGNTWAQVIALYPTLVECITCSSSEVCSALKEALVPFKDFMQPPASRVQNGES
inactive: IRAK-1-4 Inhibitor I 0.013 | ibrutinib -0.036 | [1] -0.005 | ralimetinib 0.097 | [2] -0.076 | [3] -0.088 | [4] 0.004 | pinometostat 0.048 | [5] -0.022 | [6] 0.055
